Only some compounds are listed: those with a hit (about 4.6% of all), similar ones and a draw of the others.
D1 potentiator = human D1 dopamine receptor positive modulation. P21728. HEK293 TREx D1 cells, calcium flux, dopamine EC20 potentiation. potentiation, % at 10 µM. 0.036% of 360,000 active. AID 504651; in the data active = potentiation above about 30%
TRHR enhancer = allosterically enhances the human TRH receptor. enhancement, % at 2 µM. 0.66% of 360,000 active. P34981. TRHR cells, fluo-8 calcium fluorescence, EC20 TRH enhancement; in the data active = enhancement above about 30%
Target sequence (P34981 whole entry, looked up): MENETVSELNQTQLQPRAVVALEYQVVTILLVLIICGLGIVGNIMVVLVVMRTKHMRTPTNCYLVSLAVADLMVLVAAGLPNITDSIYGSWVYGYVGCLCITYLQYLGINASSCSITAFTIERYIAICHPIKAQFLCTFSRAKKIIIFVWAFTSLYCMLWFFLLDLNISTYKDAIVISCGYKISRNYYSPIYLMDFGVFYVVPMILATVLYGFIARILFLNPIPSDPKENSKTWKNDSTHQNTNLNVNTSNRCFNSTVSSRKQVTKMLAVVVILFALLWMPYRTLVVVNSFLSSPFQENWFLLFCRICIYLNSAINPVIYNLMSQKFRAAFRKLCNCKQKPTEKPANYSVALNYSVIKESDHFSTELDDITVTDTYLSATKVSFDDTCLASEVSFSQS
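TRHR-expressing cells loaded with fluo-8 calcium dye were read kinetically (ex 480/em 530) during compound addition, then stimulated with an EC20 of TRH (10 nM final). Enhancement of the Gq-mediated intracellular calcium response was scored.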
D1 ag = activates the human D1 dopamine receptor; activation, % at 2 µM; HEK293 T-REx D1 cells, calcium flux, agonist mode; P21728; 1% of 360,000 active
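Agonism was scored from calcium flux recorded over 180 s (1 read/s) after pintool compound addition, following a 10-cycle baseline. Cells were inducible force-coupled HEK293 TREx D1, plated overnight at 30 C and loaded with no-wash calcium dye.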
D1 antag = blocks dopamine activation of the human D1 receptor. P21728. HEK293 TREx D1 cells, calcium flux, dopamine EC80; hits give low values. activity change, negative = inhibition, % at 10 µM. 3.2% of 360,000 active; in the data active = activity change below about -30%
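After overnight tetracycline induction at 30 C, force-coupled D1 HEK293 cells took up a no-wash calcium dye at room temperature. Compounds were added and monitored 180 s, and the response to EC80 dopamine was then recorded.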
TRHR ag = agonists of human TRH receptor; P34981; TRHR cells, calcium flux fluo-8, FDSS agonist mode; activation, % at 2 µM; 0.18% of 360,000 active; AID 493084
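Read-out: compound-evoked intracellular calcium rise in TRHR cells, fluo-8 dye, kinetic FDSS fluorescence at 1 s/cycle following a 10-cycle baseline. Cells cultured overnight before dye loading (30 min–1.5 h, RT).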
Large screens that a line does not name were inactive; ! = not active in a repeat. Cut-off read from the data, not from the text of the source, unless noted: active = activation above about 30%; inactive = the rest.

Cc1ccc(NC(=O)CNCC2CCCCC2)cc1S(=O)(=O)N(C)C	none
Cc1oc(-c2ccc(C(=O)N(C)Cc3ccccc3)cc2)nc1CN1CCc2ccccc21	none
COc1ccc(NC(=S)NCc2cccnc2)cc1OC	none
COc1ccc2c(c1)c(N1CCCC1=O)c(C(=O)Nc1cc(C)c(Cl)cc1OC)n2C	none
CCC1CN(C(=O)N2CCC(C(=O)NCc3ccccc3C)CC2)c2ccccc2O1 (stereo unspecified)	none
COCCCNC(=O)c1sc2nc(C)c(C(=O)Nc3ccc(C)cc3C)c(-c3ccccc3Cl)c2c1N	D1 antag -32
Cc1ccc2oc(-c3cc(NC(=O)c4oc5ccccc5c4C)ccc3Cl)nc2c1	none
Cc1c(NC(=O)CSc2nncn2-c2ccccc2)c(=O)n(-c2ccccc2)n1C	none
O=C(Cc1cc(=O)[nH][nH]1)N/N=C/C(Cl)=C/c1ccccc1	D1 ag 31!
CN1CCN(C2=Cc3ccccc3Sc3cc(F)c(F)cc32)CC1	D1 ag 56.3, D1 antag -83.5
O=C(c1ccc(Br)cc1)N1CCN(Cc2ccccc2)CC1	D1 antag -57.0
Cc1ccc(OCCNC(=O)C2CCCCC2)cc1	none
COc1ccc(Cl)cc1NC(=O)CCCn1c(C)c2cnn(-c3ccccc3)c(=O)c2c1C	D1 antag -79
COc1ccc(CCN(C)C(=O)CN2C(=O)NC3(CCCCCC3)C2=O)cc1OC	D1 antag -60
CSc1ccc(CNC(=O)C2CCCN(S(=O)(=O)N(C)c3ccc(F)cc3)C2)cc1 (stereo unspecified)	none
COc1ccc(C(=O)c2sc(Nc3ccccc3)nc2N)cc1OC	TRHR enhancer 33
CCN(CC)S(=O)(=O)c1ccc(Cl)c(NC(=S)NC(=O)C2CCCC2)c1	D1 ag 32 (no result: D1 potentiator)
Cc1cc(CSc2ccccc2)ccc1NC(=O)c1ccc(CN2CCOCC2)cc1	D1 antag -31.4
CCOC(=O)c1ccc(NC(=O)CCc2c(C)nc3c(-c4ccc(F)cc4)c(C)nn3c2C)cc1	none
Cn1c(=O)cc(OCCCC(=O)Nc2ccc(F)cc2)c2ccccc21	none
O=C(Nc1ccc([N+](=O)[O-])cc1)Nc1nc(-c2ccc(Cl)s2)cs1	D1 antag -47.5
Cn1cnc([N+](=O)[O-])c1Sc1ccc(C(C)(C)C)cc1	D1 ag 35.2
O=C(NCc1ccccc1)C1CCCN1S(=O)(=O)c1ccc(F)cc1 (stereo unspecified)	none
Oc1cc(Nc2ccc(N3CCCCC3)cc2)cc2cccnc12	none
CN(C)CCNC(C(=O)Nc1cccc(S(=O)(=O)N2CCOCC2)c1)c1ccccc1 (stereo unspecified)	TRHR enhancer 36
CCN(CC)c1nc2c(S(=O)(=O)c3cccc(Cl)c3)nnn2c2ccsc12	D1 antag -40
O=C(O)c1cn(-c2ccc(F)cc2)c2cc(Cl)c(F)cc2c1=O	none
Cc1ccc2oc3c(c(=O)c2c1)C(c1cccc(O)c1)N(Cc1ccccc1Cl)C3=O (stereo unspecified)	D1 antag -55
Cc1cccc(CN2C(=O)c3ccccc3Sc3ccc(C(=O)N4CCCC4)cc32)c1	none
c1ccc(CN2OCC3Cn4c(nc5ccccc54)C32)cc1 (stereo unspecified)	none
CCOc1ccccc1N(C)C(=O)c1nn(-c2ccc(C)cc2)c(=O)c2c1c1ccccc1n2C	none
O=S(=O)(NCC(c1ccco1)S(=O)(=O)c1ccccc1)c1cc(F)ccc1F (stereo unspecified)	none (no result: D1 antag)
CCOC(=O)C1(Cc2cccc(Cl)c2)CCCN(C(=O)c2cn[nH]c2)C1 (stereo unspecified)	none
CC(C)NC(=O)Cn1c(=O)nc(-c2ccccc2)c2ccccc21	none
CC1CCN(CCOc2cc(Cl)ccc2Cl)CC1	D1 antag -59
Cn1c(=O)cc2c3c(c(N4CCCCC4)ccc31)C(=O)c1ccccc1-2	none
S=C(Nc1ccc2nsnc2c1)N1CCCCCC1	none
CCCn1cc(CN2CCN(Cc3ccc(C)o3)C(CCO)C2)c(C)n1 (stereo unspecified)	D1 antag -36
CCc1ccccc1NC(=O)c1nn(-c2ccc(C)cc2)c(=O)c2c1c1ccccc1n2C	D1 antag -33

Screens (PubChem BioAssay)
